# An excerpt weighted towards active compounds, which were near 19% of everything screened.
# DT40 TDP1 CPT = DT40-hTDP1 cell growth loss with CPT | Potency, µM (top dose mostly 46.2 µM), for the others: at the highest dose activity change, negative = growth inhibition, usual class: inhibitors | chicken DT40 Tdp1-/-;hTDP1 cells + 20 nM CPT, ATP luminescence, 48 h | hit rate 12% among 420,000 | AID 686979; further: potency means the concentration at half of the fitted maximal effect; on the % scale 0 is the no-effect control and ±100 the full control effect; nearly all actives have a fitted effect of over 55% in size
#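 Chicken DT40 Tdp1-/- cells stably complemented with human TDP1 were seeded at 400 cells/well in medium containing 20 nM camptothecin, exposed to pin-transferred compounds, and grown at 37 °C for at least 48 hr. Viability was read as ATP luminescence.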
# IL-1B inflam inh = inhibitors of inflammasome signaling (IL-1 beta secretion); THP-1 LPS/ATP IL-1B secretion, AlphaLISA, 16 h; stronger effect = lower value; activity change, % at 57.5 µM; hit rate 4.7% among 360,000; AID 743279; in the data active means activity change below about -50%; inconclusive means mostly about -30% to -49%; further: on the % scale 0 is the no-effect control and ±100 the full control effect
#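 THP-1 cells pretreated 1 hr with compounds (up to 57.5 uM final), then stimulated with LPS (250 ng/mL final) plus ATP (1.25 mM final); secreted IL-1B measured by AlphaLISA after 16 hr, decreased signal indicating inhibition.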
# TGFb inhibitor = blocks TGF-b signaling | hit rate 1.2% among 410,000 | HepG2 CAGA-GFP TGF-b/SMAD3 reporter, GFP fluorescence, 18 h; TGF-beta stimulated, 500 pg/mL final | Potency, µM (highest dose often 46.1 µM), for the others: at the top dose activity, negative = inhibition, most hits filed as inhibitors; further: potency means the concentration at half of the fitted maximal effect; on the % scale 0 is the no-effect control and ±100 the full control effect; nearly all actives have a fitted effect of over 65% in size
#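 First, reporter cells (HEPG2 CAGA-GFP) rested 2 h at 37 degrees C. Next, compounds were pinned in and TGF-beta added to 500 pg/mL final. After 18 h, GFP was imaged per cell and summed per well.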
# DT40 TDP1 no CPT = qHTS for Inhibitors of human tyrosyl-DNA phosphodiesterase 1 (TDP1): qHTS in cells in absence of CPT; DT40 Tdp1-/- hTDP1 cells, no CPT, ATP luminescence, 48 h; Potency, µM (top dose mostly 46.2 µM), inactives show at the highest dose activity change, negative = growth inhibition, actives largely listed as inhibitors; hit rate 15% among 420,000; AID 686978, 2013; further: potency means the concentration at half of the fitted maximal effect; on the % scale 0 is the no-effect control and ±100 the full control effect; nearly all actives have a fitted effect of over 55% in size
#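 A cellular qHTS used chicken DT40 cells lacking endogenous Tdp1 but carrying stably transfected human TDP1. Compounds were applied without camptothecin, and cell growth kinetics were judged by ATP-dependent luminescence after ≥48 hr.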
# HepG2 viability = counter-screen for TGF-b inhibitors: cytotoxicity in HepG2 cells. HepG2 CAGA-GFP viability, ATP luminescence, 18 h. Potency, µM (top dose mostly 46.1 µM), for the others: at the top dose activity change, negative = cytotoxicity, usual class: cytotoxic. hit rate 0.76% among 410,000. AID 588856; further: potency means the concentration at half of the fitted maximal effect
#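 CellTiter-Glo luminescence gave cytotoxicity after 18 hours at 37 degrees C. The cells were HepG2 CAGA-GFP in 1% FBS DMEM, stimulated with 500 pg/mL TGF-beta after compound addition. %Activity was normalised to no-cell wells (complete cell-killing) and DMSO (no toxicity), and curves were fitted and classified.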
# S-ASM inh = inhibitors of human secretory acid sphingomyelinase | P17405 | placental ASM, HMU-PC fluorogenic substrate, 60 min | Potency, µM (top dose mostly 57.5 µM), without a hit: at the highest dose activity change, negative = inhibition, hits mostly inhibitors | hit rate 0.006% among 340,000 | AID 504937; further: potency means the concentration at half of the fitted maximal effect
# Target sequence (P17405 47-631 limits assumed): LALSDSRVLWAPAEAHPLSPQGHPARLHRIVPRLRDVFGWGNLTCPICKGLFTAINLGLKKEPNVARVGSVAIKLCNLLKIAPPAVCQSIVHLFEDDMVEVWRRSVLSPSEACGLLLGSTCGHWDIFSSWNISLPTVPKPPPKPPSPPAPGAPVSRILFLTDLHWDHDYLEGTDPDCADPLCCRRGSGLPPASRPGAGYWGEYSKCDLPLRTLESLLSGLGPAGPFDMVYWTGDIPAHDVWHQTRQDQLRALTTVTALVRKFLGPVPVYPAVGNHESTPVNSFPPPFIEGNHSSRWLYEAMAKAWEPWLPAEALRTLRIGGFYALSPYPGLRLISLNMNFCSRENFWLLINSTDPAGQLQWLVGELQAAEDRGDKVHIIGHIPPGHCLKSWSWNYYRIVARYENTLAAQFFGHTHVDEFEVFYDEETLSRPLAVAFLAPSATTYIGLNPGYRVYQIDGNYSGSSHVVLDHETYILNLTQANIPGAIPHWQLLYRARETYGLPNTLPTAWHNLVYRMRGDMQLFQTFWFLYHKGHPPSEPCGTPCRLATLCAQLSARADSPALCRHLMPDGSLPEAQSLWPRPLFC
#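 HMU-PC0 cleavage (9 uM final) by human placental ASM, 60 min at 37 °C following 10 min compound exposure at RT; stopped at pH 10, fluorescence Ex 386/Em 447 nm.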
# Numbers without * were called inactive; i = inactive; ? = inconclusive; nt = not tested or not shown; [ ] = another dose, or the depositor's remark. Unless noted, the call rests on the fitted dose curve; in most records, active means well fitted curve in the direction sought with a large enough effect; inconclusive means small, poorly fitted or top-dose-only effect, or another doubt; inactive means no such curve, though single readings can be large; an effect the other way counts as inactive or inconclusive.
SMILES,DT40 TDP1 CPT,IL-1B inflam inh,TGFb inhibitor,DT40 TDP1 no CPT,HepG2 viability,S-ASM inh
CCCS(=O)(=O)N1CCC(C(=O)NCCOC)CC1,-6.3%,nt,14.5%,-32.7%,-16.1%,nt
O=C(CN1CCOCC1)Nc1ccccc1Sc1ccc(Cl)cc1,?,-59.0*,-2.5%,6.51µM*,-1.3%,-0.8%
COc1cc(Cl)cc(CN2CCC(CCC(=O)NC3CC3)CC2)c1OC,-16.7%,15.3,15.2%,-4.9%,-6.3%,2.1%
O=C(CSc1nc(-c2ccco2)cc(C(F)(F)F)n1)NCCN1CCOCC1,-19.6%,8.5,0.6%,?,1.8%,-1.2%
Cc1ccc(S(=O)(=O)c2nc(-c3ccc(Cl)cc3)oc2N2CCCCCC2)cc1,?,nt,7.4%,?,4.9%,nt
Cc1ccc(CCNC(=O)c2ccc(Cn3c(=O)c4cccn4c4cccnc43)cc2)cc1,?,nt,-29.7%,?,-29.4%,nt
O=C(CSC1=Nc2ccccc2N=C(c2ccc(F)cc2)C1)NCc1ccccc1Cl,23.1µM*,nt,?,?,-31.4%,nt
COc1cccc(C2C(C#N)=C(N)SC(c3ccccc3)C2[N+](=O)[O-])c1 (stereo not given),-28.3%,31.9,-22.2%,?,-1.8%,-1.8%
CC(C)N(C)S(=O)(=O)c1ccc(NC(=O)CSC(=S)N2CCCC2)cc1,-10.8%,23.3,-2.4%,-7.0%,3.1%,0.4%
COc1cccc(NC(=O)CC2Nc3cc(C)c(C)cc3NC2=O)c1 (stereo not given),?,nt,-11.9%,?,-1.6%,nt
COc1ccccc1N1CCN(C(=O)c2ccccc2SCC(=O)N2CCCC2)CC1,0.0%,-5.4,0.2%,?,1.6%,1.0%
CC(C)Cn1c(N)c(C(=O)COC(=O)[C@H](C)NC(=O)c2ccccc2Cl)c(=O)n(C)c1=O,?,7.0,0.0%,-28.8%,5.6%,-1.6%
Cc1cccc(N2CCN(C(=O)CCCn3c(=O)[nH]c4ccsc4c3=O)CC2C)c1 (stereo not given),-13.9%,-20.0,1.8%,25.9µM*,-2.4%,-0.5%
COc1ccc(CCNC(=O)c2cnn3ccccc23)c(OC)c1OC,?,-2.1,8.4%,23.1µM*,4.8%,0.2%
Cc1cccc[n+]1CC(=O)/C=C1\N(C)c2ccccc2C1(C)C,3.26µM*,16.5,?,3.26µM*,-13.6%,-1.1%
CCOCCn1ccc2c(OCC(=O)Nc3ccc(OC)c(OC)c3)cccc2c1=O,14.6µM*,15.2,-7.2%,10.3µM*,-3.5%,-1.3%
CC(C)c1nnc(NC(=O)c2nc(S(=O)(=O)Cc3ccccc3)ncc2Cl)s1,5.8µM*,-103.4*,?,9.2µM*,i,-1.9%
CCCN(CC(=O)Nc1ccccc1C)C(=O)Cc1n[nH]c(=O)c2ccccc12,-1.9%,0.5,5.8%,14.3%,-0.7%,3.3%
O=C(CC1C[C@H](C(=O)N2CCCCC2)[C@@]2(CCc3ccccc3)c3[nH]c4ccccc4c3CCN2C1=O)NCCC1=CCCCC1 (stereo not given in full),?,-16.7,11.1%,?,4.5%,-6.5%
CC1=Nc2nc(N3CCCCCC3)c(C#N)c3c4c(nc(c23)N1)N(c1ccc2ccccc2c1)C(=O)C4,?,-8.0,5.2%,?,-17.2%,42.4%
O=C(C1CC(=O)N(C2CCCC2)C1)N1CCN(c2cccc(Cl)c2)CC1 (stereo not given),18.4µM*,1.3,?,23.1µM*,-20.0%,-0.1%
CCCCCn1c(CN2CCN(C)CC2)nc2c1c(=O)n(C)c(=O)n2C,-2.1%,-9.8,0.8%,-10.2%,-16.4%,2.7%
Cc1ccc(NC(=O)c2cc(S(=O)(=O)N3CCCCC3)ccc2N2CCOCC2)cc1S(=O)(=O)N(C)C,-23.4%,-13.9,-14.5%,?,-13.6%,-0.1%
O=C(CN1CCN(C(=O)c2ccco2)CC1)Nc1cc(S(=O)(=O)N2CCCC2)ccc1Cl,?,-15.9,10.5%,6.51µM*,-13.8%,nt
CCCCN(CC)CCNC(=O)C1CCN(c2nnc(C)c3c(C)n(-c4ccc(C)cc4)nc23)CC1,?,nt,0.0%,20.6µM*,-5.0%,nt
SMILES,DT40 TDP1 CPT,IL-1B inflam inh,TGFb inhibitor,DT40 TDP1 no CPT,HepG2 viability,S-ASM inh
Cc1cccnc1C(NC(=O)C1CCN(CCOc2ccc(Cl)cc2Cl)CC1)c1ccc(Cl)cc1 (stereo not given),11.6µM*,?,?,7.31µM*,-41.8%,nt
CC(C)NC1(C(N)=O)CCNCC1,-4.0%,-5.9,14.7%,?,2.4%,3.6%
Cc1ccccc1N(CC(=O)N1CCOCC1)S(C)(=O)=O,16.8%,2.6,14.7%,-7.3%,-5.2%,5.0%
CCc1cccc(C)c1Nc1c(-c2cccc(O)c2)nc2cnccn12,?,nt,11.2µM*,?,-60.1%,nt
S=C(NCc1ccco1)Nc1ccc(Br)cc1Cl,-0.9%,-82.9*,?,-0.4%,-4.6%,0.7%
C[C@H]1CN([C@@H](C)CO)C(=O)c2cccc(NS(=O)(=O)c3ccc(F)cc3)c2O[C@H]1CN(C)S(=O)(=O)c1cn(C)cn1,3.4%,17.6,-1.5%,-1.1%,-11.5%,0.0%
Cc1nc(NC(=O)CSc2nccn2C)sc1C(=O)N(C)C,10.4%,-4.9,-8.9%,-8.8%,3.2%,-1.3%
Nc1cccc(-c2cn(-c3cc4cc(C#CC5(O)CCCCC5)ccc4oc3=O)nn2)c1,?,11.9,4.0%,?,-0.8%,-14.0%
COc1cc(C(=O)OCC(=O)N2c3ccccc3NC(=O)C2(C)C)ccc1OCC(C)C,?,-81.0*,-31.0%,?,-22.2%,2.5%
c1ccc(CN2CCC(N3CCN(Cc4ccc5c(c4)OCO5)CC3)CC2)cc1,?,-26.9,-6.1%,18.4µM*,4.2%,-0.5%
CCCc1ccc(C(=O)NNC(=O)c2ccc(Cl)cc2)cc1,4.3%,-24.6,-2.1%,-10.4%,-2.3%,-3.2%
CN(C)CCNC(=O)c1cccc(-c2cc(NC=O)c3ncc(-c4cccc(C(F)(F)F)c4)n3c2)c1,3.26µM*,-109.0*,?,5.17µM*,20µM*,nt
O=[N+]([O-])c1ccc(O)c(CN2CCCCCC2)c1,4.8%,18.2,-11.7%,11.5%,-3.1%,-0.4%
Cc1ccnc(NC(=O)C2CCC(CNc3c(N4CCCC4)c(=O)c3=O)CC2)c1 (stereo not given),-1.5%,-66.9*,?,?,-29.3%,-1.8%

# Bioassay records: PubChem BioAssay, National Center for Advancing Translational Sciences (NCATS)
